The whole screen tested about 48,000 compounds, of which about 13,000 (27%) showed an effect of 50% or more. Some of the results follow.
system: Wolbachia pipientis; experiment: Anti-Wolbachia Cell-Based Screen; format: functional; set-up: scale not given: in the data most compounds retested in dose-response had high values; details: 5 µM

Going from `COCCN(CC(F)F)c1cc(C(F)(F)F)nc2ncnn12` to `Cc1cc(C(F)(F)F)nc(N2CCN(Cc3nccn3C)CC2)n1`, the “Percent Effect” value falls from -7.811% to -22.48%.

Going from `Cc1cnn(-c2ccc(S(=O)(=O)N(C)CC(F)F)cc2F)c1` to `COc1cc(C(=O)NCCS(=O)(=O)N(C)C)c2ccccc2n1`, the “Percent Effect” value rises from 2.178% to 5.496%.

First: CC(C)Cc1cc(C(=O)NC(C)(C)CN2CCCCCC2)on1
Second: COc1cc(C(=O)NC(C)(C)CN2CCN(C)CC2)c2ccccc2n1
The “Percent Effect” value of the first is lower: 2.202% for the first, 96.51% for the second.

Compared with `COc1cc(C(=O)NCC2(N(C)C)CCN(C)CC2)c2ccccc2n1`, `Cc1cc(C(=O)NCC2(N(C)C)CCCC2)c(C)n1-c1cccnc1` is lower in “Percent Effect” value: 126.6% for the first, 3.224% for the second.

Compared with `CN1CCN(Cc2ccccc2CNC(=O)c2ccc(Cl)cc2F)CC1`, `CN(CCN1CCN(c2ccccc2)CC1)C(=O)Nc1ccncc1` is higher in “Percent Effect” value: -10.17% for the first, -6.47% for the second.

Compared with `CC(C)(C)c1ncc(C(=O)N2CCN(C(=O)c3ccc[nH]3)CC2)c(O)n1`, `Cc1[nH]ccc1C(=O)N1CCCN1C(=O)OC(C)(C)C` is higher in “Percent Effect” value: -10.28% for the first, -3.846% for the second.

First: CS(=O)(=O)N1CCCC12CCCN(C(=O)c1ccc[nH]1)C2 (stereo not drawn)
Second: O=C(c1ccc[nH]1)N1CCOCC12CCCC2
The “Percent Effect” value of the first is lower: -4.016% for the first, 75.31% for the second.

First: Cc1ccc(F)cc1C(=O)N1CCOCC12CCCC2
Second: Cc1[nH]ccc1C(=O)N1CCOCC12CCCC2
The “Percent Effect” value of the first is higher: 111.7% for the first, 102.2% for the second.

First: Cc1[nH]ccc1C(=O)N1CCC2(CC1)c1nc[nH]c1CCN2S(C)(=O)=O
Second: O=C(c1ccc[nH]1)N1CCC2(CC1)COCCN(c1nccs1)C2
The “Percent Effect” value of the first is lower: -18.24% for the first, 4.422% for the second.

First: Cc1ccc(F)cc1C(=O)NCc1ccc(C(=O)O)o1
Second: Cc1ccc(F)cc1C(=O)N1C[C@@H](CN2CCOCC2)[C@@H](CO)C1
The “Percent Effect” value of the first is higher: 7.122% for the first, -1.252% for the second.

Compared with `Cc1ccoc1C(=O)N1CCCc2c(c(=O)n(C)n2C)C1`, `Cc1ccc(C(=O)N2CCCc3c(c(=O)n(C)n3C)C2)o1` is higher in “Percent Effect” value: -8.814% for the first, -7.196% for the second.

Compared with `Cn1c2c(c(=O)n1C)CN(C(=O)c1ccsc1)CCC2`, `Cc1ccsc1C(=O)N1CCCc2c(c(=O)n(C)n2C)C1` is higher in “Percent Effect” value: -11.42% for the first, 9.7% for the second.

Compared with `Cn1c2c(c(=O)n1C)CN(C(=O)c1ccncc1F)CCC2`, `Cn1c2c(c(=O)n1C)CN(C(=O)c1cnccn1)CCC2` is higher in “Percent Effect” value: 104.3% for the first, 106.7% for the second.

First: Cn1c2c(c(=O)n1C)CN(C(=O)c1ccco1)CCC2
Second: Cn1c2c(c(=O)n1C)CN(C(=O)c1cccc(F)c1)CCC2
The “Percent Effect” value of the first is lower: 0.5105% for the first, 83.47% for the second.

First: Cn1nc(CN2CCCC2)c2c1CN(C(=O)c1ccncc1F)CC2
Second: Cc1nc(N2CCCC2)nc2c1CCN(Cc1ccoc1)CC2.O=C(O)C(F)(F)F
The “Percent Effect” value of the first is lower: -1.138% for the first, 6.139% for the second.

First: Cc1csc2c(N3CCC(NCCCc4cnn(C)c4)CC3)ncnc12
Second: CN(CCCc1cnn(C)c1)C(=O)Nc1cccc2[nH]nnc12
The “Percent Effect” value of the first is lower: -7.863% for the first, -5.738% for the second.

First: COc1ccc(N2CCC(N(C)C(=O)Nc3ccncc3)CC2)cc1
Second: CN(C(=O)Nc1ccncc1)C1CCN(c2ccc(Cl)cc2)CC1
The “Percent Effect” value of the first is lower: 86.34% for the first, 99.54% for the second.

Compared with `CCCNC(=O)CN(C)C1CCN(c2ccc(Cl)cc2)CC1`, `CNC(=O)CN(C)C1CCN(c2ccc(Cl)cc2)CC1` is higher in “Percent Effect” value: -1.782% for the first, 12.22% for the second.

First: CN(CC(=O)N(C)C1CC1)C1CCN(c2ccc(Cl)cc2)CC1
Second: CN(C(=O)NC1CC1)C1CCN(c2ccc(Cl)cc2)CC1
The “Percent Effect” value of the first is lower: -1.318% for the first, 95.01% for the second.

Going from `Cc1cc(N2CCC(N(C)C(=O)Nc3ccccc3)CC2)nc(C)n1` to `CN(C(=O)Nc1cccnc1)C1CCN(c2ccc(Cl)cc2)CC1`, the “Percent Effect” value rises from 1.821% to 102.5%.

Going from `COc1ccc(N2CCC(N(C)C(=O)C(C)SC)CC2)cc1` (stereo not drawn) to `CSC(C)C(=O)N(C)C1CCN(c2ccc(Cl)cc2)CC1` (stereo not drawn), the “Percent Effect” value falls from 1.657% to -5.322%.

Compared with `CCOC(C)C(=O)N(C)C1CCN(c2ccc(OC)cc2)CC1` (stereo not drawn), `CCC(CNC(=O)NC1CCN(C)CC1)Oc1ccccc1Cl` (stereo not drawn) is higher in “Percent Effect” value: -2.729% for the first, 5.674% for the second.

First: Cc1nc(N2CCOCC2)nc2c1CCN(Cc1ccsc1)CC2.O=C(O)C(F)(F)F
Second: Cc1nc(N2CCOCC2)nc2c1CCN(Cc1cccnc1)CC2.O=C(O)C(F)(F)F
The “Percent Effect” value of the first is higher: -7.325% for the first, -14.62% for the second.

First: COc1cc(C)nc(N2CCN(Cc3nccn3C)CC2)n1
Second: Cc1cc(C)nc(N2CCN(Cc3nccn3C)CC2)n1.O=CO
The “Percent Effect” value of the first is lower: 16.21% for the first, 104.1% for the second.

Compared with `Cn1ccnc1CN1CCN(Cc2cc(-c3ccccc3)no2)CC1`, `Cc1nc(-c2ccccc2)nc2c1CCN(Cc1nccn1C)CC2` is higher in “Percent Effect” value: 10.9% for the first, 118.4% for the second.

Going from `CC(C)Nc1nc2c(c(NC3CC3)n1)CCN(Cc1nccn1C)CC2.O=C(O)C(F)(F)F` to `CC(C)Nc1nc2c(c(N(C)C)n1)CCN(Cc1nccn1C)CC2.O=C(O)C(F)(F)F`, the “Percent Effect” value falls from 5.459% to -14.43%.

First: Cc1nc(N2CCOCC2)nc2c1CCN(Cc1nccn1C)CC2.O=C(O)C(F)(F)F
Second: Cc1nc(N2CCCC2)nc2c1CCN(Cc1nccn1C)CC2.O=C(O)C(F)(F)F
The “Percent Effect” value of the first is higher: 110.5% for the first, 105.6% for the second.

Compared with `Cc1nc(C)c2c(n1)CCN(Cc1nccn1C)CC2.O=C(O)C(F)(F)F`, `CN(C)c1nc(N2CCCC2)nc2c1CCN(Cc1nccn1C)CC2.O=C(O)C(F)(F)F` is lower in “Percent Effect” value: 102.7% for the first, 102.1% for the second.

Compared with `Cc1nc(NC(C)C)nc2c1CN(Cc1nccn1C)CC2`, `Cn1ccnc1CN1CCc2ncnc(N3CCCC3)c2CC1.O=C(O)C(F)(F)F` is higher in “Percent Effect” value: 3.247% for the first, 15.66% for the second.

Compared with `CC(C)(C)C(=O)N1C[C@@H]2COC[C@]2(c2nnc(C3CC3)o2)C1`, `CCC(C)(C)C(=O)N1CCN(C2=NCC(C)S2)CC1` (stereo not drawn) is lower in “Percent Effect” value: 1.473% for the first, -0.6002% for the second.

Compared with `N#Cc1cccc(N2CCCC(CO)(CCOc3ccccc3)C2)n1` (stereo not drawn), `O=C(c1cncc(N2CCC3(CCNCC3)CC2)n1)N1CCCC1` is higher in “Percent Effect” value: -9.375% for the first, 1.429% for the second.

For `CN(C)c1nc(N2CCCC2)nc2c1CCN(C(=O)c1ccco1)CC2.O=C(O)C(F)(F)F.O=C(O)C(F)(F)F`, the “Percent Effect” value was 15.95%.

Reference: ChEMBL document CHEMBL3988442, “University of Dundee, Small-Polar-MMV Screening Library” (2021)
